Screens from PubChem.
An excerpt weighted towards active compounds, which were near 19% of everything screened.
AMA1-RON2 inh – qHTS for Inhibitors of AMA1-RON; Towards Development of Antimalarial Drug Lead: Primary Screen | AlphaScreen AMA1-biotinylated RON2 peptide binding | Potency, µM (top dose mostly 58.2 µM), without a hit: at the highest dose activity change, negative = inhibition, actives largely listed as inhibitors | hit rate 0.2% among 360,000;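 note: potency is the fitted concentration of half-maximal effect; 0% = vehicle wells and -100% = peptide control; nearly all actives have a fitted effect of over 45% in size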
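AMA1 (3D7) with his tag at 25 nM final met compounds first, then biotinylated RON2 peptide at 25 nM; detection used donor plus acceptor beads, 10 µg/mL apiece, read by AlphaScreen after 30 min at room temperature.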
Shiga toxin inh – A qHTS for Small Molecule Inhibitors of Shiga Toxin. hit rate 9.2% among 290,000. Vero cells, Shiga toxin protein synthesis inhibition reporter. AID 2315, 2010. inhibition, % at 38.7 µM; in the data active = inhibition mostly above about 28%, no sharp cut-off; inactive = mostly below about 43%; note: 0% is about no effect
CHX counter – Cycloheximide Counterscreen for Small Molecule Inhibitors of Shiga Toxin. cell reporter, cycloheximide protein synthesis inhibition counterscreen. max response, %. hit rate 12% among 300,000; in the data active = max response mostly above about 13%, no sharp cut-off; inactive = mostly below about 14%; note: read at 38.3 µM for the half of the compounds with a filed dose; 0% is about no effect
Pf growth 48h – Primary qHTS for delayed death inhibitors of the malarial parasite plastid, 48 hour incubation | P. falciparum luciferase growth in erythrocytes, 48 h | Potency, µM (highest dose often 28.7 µM), for inactives: at the highest dose activity change, negative = inhibition, hits mostly inhibitors | hit rate 5.9% among 310,000; note: potency is the fitted concentration of half-maximal effect; % is set by controls: 0 for no effect and ±100 for the full control effect
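Luciferase-expressing parasites in RBCs, 2% Hct / 0.1% parasitemia final; RPMI 1640 + 0.5% Albumax; 37 C, 5% CO2, one generation; luminescence read-out, lower signal = inhibition.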
SARS PLP yeast – qHTS of Yeast-based Assay for SARS-CoV PLP | S. cerevisiae expressing SARS-CoV PLpro, growth rescue | Potency, µM (doses to about 32.9 µM), for the others: top-dose activity, positive = growth rescue, most hits filed as activators | hit rate 0.19% among 330,000 | AID 485353, 2010; calls by dose curve; note: potency is the fitted concentration of half-maximal effect; 0% is about no effect; nearly all actives have a fitted effect of over 55% in size
Pf growth 96h – Primary qHTS for delayed death inhibitors of the malarial parasite plastid, 96 hour incubation. hit rate 6.9% among 320,000. Potency, µM (top dose mostly 28.7 µM), for inactives: top-dose activity change, negative = inhibition, actives largely listed as inhibitors. P. falciparum luciferase reporter growth, 96 h; note: potency is the fitted concentration of half-maximal effect; % is set by controls: 0 for no effect and ±100 for the full control effect
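P. falciparum expressing integrated firefly luciferase grown in erythrocytes (2% hematocrit, 0.05% parasitemia final) with compounds for 96 hours at 37 C, 5% CO2. Growth inhibition read as loss of luminescence after adding luciferase detection reagent.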
Numbers without * were called inactive; i = inactive; ? = inconclusive; / = not tested or not shown; [ ] = another dose, or the depositor's remark. Unless noted, calls come from the whole dose curve; as a rule, active = well fitted curve in the direction sought with a large enough effect; inconclusive = small, poorly fitted or top-dose-only effect, or another doubt; inactive = no such curve, though single readings can be large; an effect the other way counts as inactive or inconclusive.

SMILES	AMA1-RON2 inh	Shiga toxin inh	CHX counter	Pf growth 48h	SARS PLP yeast	Pf growth 96h
COc1ccc(Cc2nc3ccc(C(=O)N(C)CCn4ccnc4)cc3o2)cc1OC	-2%	63*	77*	-11%	12%	?
O=C(C1CCN(S(=O)(=O)c2cccc3cccnc23)CC1)N1CCN(c2ccc(Cl)cc2)CC1	-5%	-4	-6	/	2%	-25%
Cc1c(C(=O)N2CCCC2)c(S(=O)(=O)Nc2ccccc2)c(C)n1C	26%	-2	4	18%	5%	10%
CCCCCOC(=O)C1=C(C)Nc2nnnn2C1c1ccccc1Cl (centres undefined)	1%	-9	-1	/	-14%	/
O=C1SCCN1N=Cc1ccc([N+](=O)[O-])o1	0%	/	/	/	/	/
Fc1ccc(Nc2nc(N3CCOCC3)nc(N3CCOCC3)n2)cc1	3%	-2	-11	-14%	-4%	13µM*
O=C(CN(c1cccc([N+](=O)[O-])c1)S(=O)(=O)c1ccccc1)NCc1cccnc1	-5%	-10	-6	5%	-2%	?
O=C(Nc1nnc(CSCc2ccccc2F)s1)c1cccc([N+](=O)[O-])c1	42%	-9	-3	19%	-12%	13µM*
CC(C)(C)NC(=O)N1CCN(c2nc(-c3ccccc3)ns2)CC1	-10%	108*	35*	65%	-2%	24%
Cc1ccc(NC(=O)C2CCCC2)cc1Cl	1%	/	/	/	/	/
N#C/C(=C/c1ccc(N2CCCC2)c([N+](=O)[O-])c1)c1nc2ccccc2[nH]1	4%	65*	42*	?	-6%	49%
O=C(/C=C/c1ccco1)Nc1ccc(CN2CCOCC2)cc1	-5%	46*	41*	226%	0%	169%
NC(=O)CSc1nnc(CSc2ncccn2)n1-c1ccccc1	-5%	17	8	8%	-1%	13µM*
COC(=O)[C@H]1Cc2c([nH]c3ccccc23)[C@H](c2ccccc2)N1	-10%	3	-2	-7%	-2%	3%
CC(C)Cn1c(N2CCN(CC(=O)Nc3ccc(Cl)cc3)CC2)nc2ccccc21	-5%	-10	4	9%	1%	27%
COc1ccc(NC(=O)C(Sc2nnc3ccccn23)c2ccccc2)cc1Cl (centres undefined)	-10%[2.32 µM]	-5	-2	-22%	-2%	?
O=S(OCCN1CCCC1)C(c1ccccc1)c1ccccc1 (centres undefined)	-10%	/	/	/	/	/
O=C(NCCCC1CCCC1)C1CCC(=O)N(Cc2ccc(Cl)cc2)C1 (centres undefined)	-3%	8	-6	?	-3%	1%
COC(=O)C(NC(=O)c1ccc(C)cc1)(Nc1cccc(C)n1)C(F)(F)F (centres undefined)	8%	7	-1	?	-19%	-7%
CN(C)/C=C1\N=C(c2ccccc2)OC1=O	14%	19	15*	27%	-6%	35%
CS(=O)(=O)c1ncc(Cl)c(C(=O)Nc2ccc(N3CCOCC3)cc2)n1	4%	67*	60*	97%	26%	?
O=c1cc(CSc2nnnn2-c2ccccc2)nc2scc(-c3ccccc3)n12	-5%	19	-1	?	0%	8.3µM*
CCC(=O)N1CCN(c2ccc(NC(=O)c3ccc([N+](=O)[O-])o3)cc2)CC1	13%	33*	21*	10µM*	-1%	417%
N/C(=N\OC(=O)COc1ccc(Br)cc1)c1cccnc1	4%	-9	15	28%	0%	34%
COc1ccc(C2CC(=O)Oc3c(C(CCN4CCN(c5ccccc5)CC4)c4ccc(N(C)C)cc4)c(OC)cc(OC)c32)cc1 (centres undefined)	11µM*	-1	0	9.3µM*	7%	10µM*
SMILES	AMA1-RON2 inh	Shiga toxin inh	CHX counter	Pf growth 48h	SARS PLP yeast	Pf growth 96h
c1ccc(-n2cc(CN3CCCC3)c(-c3ccc4c(c3)OCO4)n2)cc1	-3%	-2	8	5.2µM*	-1%	?
Cc1ccc(NC(=O)CCn2c(=O)[nH]c3ccsc3c2=O)cc1	3%	33	3	-19%	0%	?
COc1cc(C(=O)N2CCC(NC(=O)C(Cc3ccc(C)cc3)NC(C)=O)CC2)cc(OC)c1OC (centres undefined)	-1%	14	-1	-4%	1%	5.9µM*
COc1ccc(-c2nnc3n2N=C(c2c(OC)cccc2OC)CS3)c(OC)c1	/	4	12	/	/	/
CCCCCC1=C(C(=O)OC)C(C(=O)OCC)N(S(=O)(=O)C(F)(F)F)c2ccccc21 (centres undefined)	16%	-4	-3	/	-28%	/
CC(=O)c1c(C)nc(Nc2nc3ccccc3s2)nc1C	-2%	98*	68*	310%	0%	i
Cc1nnc(-c2cnn(-c3ccccc3)c2N)n1Cc1ccncc1	16%	-22	11	49%	-5%	138%
COc1ccc(OC)c(S(=O)(=O)Nc2cccc3ccc(O)cc23)c1	-9%	/	/	/	/	/
CCOc1ccc(CCNC(=O)Cn2c(=O)c3cccn3c3cccnc32)cc1	-3%	-2	-2	9%	-4%	-17%
CC1(C)CC(=O)C2=C(C1)N(c1ccc(F)cc1)C(=O)C2(O)C(F)(F)F (centres undefined)	-1%	-2	5	5%	2%	14%
CCOC(=O)C1=C(C)N=c2s/c(=C/c3ccc(OCC(=O)O)cc3)c(=O)n2C1c1ccc(F)cc1 (centres undefined)	-4%	-1	-1	3.3µM*	-1%	?
CCC(C)N(C(=O)Cn1nnc2ccccc21)C(C(=O)NCc1ccco1)c1cccc(OC)c1 (centres undefined)	4%	17	1	-2%	3%	10µM*
C[C@@H]1CN([C@H](C)CO)C(=O)CCCn2nncc2CO[C@H]1CN(C)Cc1ccc(C(F)(F)F)cc1	-5%	/	/	/	/	/
O=S(=O)(C/C(=C/CO)S(=O)(=O)c1ccccc1)c1ccccc1	-14%	41	26*	?	5%	?
CC(C)NCc1nnc(-c2ccc(Cl)cc2)o1	35%	32	20*	19%	-2%	12%
CC(C)c1ccc(-c2nnn(CCC(=O)O)n2)cc1	1%	-19	-4	?	-3%	?
Cc1ccc(N(CC(=O)NCc2ccc(Cl)cc2)S(C)(=O)=O)cc1	7%	/	8	?	1%	0%
Cn1c(SCC(=O)N2CCN(c3ccccc3)CC2)nnc1-c1ccncc1	5%	14	-5	-26%	6%	12µM*
O=S(=O)(Nc1cccc2cccnc12)c1ccccc1	43%	11	19	3.7µM*	-3%	46%
CCN(CC)C(=O)C1CCCN(C(=O)c2cc(COc3cccc(OC)c3)on2)C1 (centres undefined)	-2%	-13	-1	20%	2%	9.3µM*
CN1CCC(OC(c2ccccc2)c2ccccc2)CC1	-6%	-6	-2	-17%	-1%	?
COc1ccc(C(=O)N/N=C/c2ccc(N3CCOCC3)s2)cc1OC	113%	/	/	?	1%	?
CCc1c(C)nc2c(C#N)c(C)[nH]n2c1=O	-11%	-4	-2	28%	-21%	5.2µM*
Fc1ccccc1Nc1nc2c(s1)CCc1ccccc1-2	/	85*	73*	269%	-15%	1%
COc1cccc(CC(=O)Nc2ccc3nc(C)sc3c2)c1	-13%	11	30*	13%	-87%	30%
CN(C)CCCN(C(=O)c1ccc(S(=O)(=O)N2CCc3ccccc3C2)cc1)c1nc2c(F)cccc2s1	-11%	-6	32*	?	-3%	-10%
